Data on 35 sequences can be found in PMC4666376, “Characterisation of aptamer–target interactions by branched selection and high-throughput sequencing of SELEX pools”.

The assay has as its target PAI-1 wild type, active (human, UniProt P05121 24-402). The assay can be described thus: branched SELEX with high-throughput sequencing; PAI-1 immobilised on polyclonal anti-PAI-1 antibody; HBS (10 mM HEPES pH 7.4, 140 mM NaCl), 2 mM MgCl2, 2 mM CaCl2, 0.1% BSA; RNA pool 100 nM; PAI-1 captured on antibody-coated wells; 45 min; binding temperature not stated (PAI-1 capture at room temperature); high values mean tight binding.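 Note: Pool frequency after one selection round with this target divided by frequency before selection.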 To be noted: protein: recombinant; tags: N-terminal His6; structured_RNA; 2'-F pyrimidines.

PAI-1 wild type, active, sequence (P05121 24-402): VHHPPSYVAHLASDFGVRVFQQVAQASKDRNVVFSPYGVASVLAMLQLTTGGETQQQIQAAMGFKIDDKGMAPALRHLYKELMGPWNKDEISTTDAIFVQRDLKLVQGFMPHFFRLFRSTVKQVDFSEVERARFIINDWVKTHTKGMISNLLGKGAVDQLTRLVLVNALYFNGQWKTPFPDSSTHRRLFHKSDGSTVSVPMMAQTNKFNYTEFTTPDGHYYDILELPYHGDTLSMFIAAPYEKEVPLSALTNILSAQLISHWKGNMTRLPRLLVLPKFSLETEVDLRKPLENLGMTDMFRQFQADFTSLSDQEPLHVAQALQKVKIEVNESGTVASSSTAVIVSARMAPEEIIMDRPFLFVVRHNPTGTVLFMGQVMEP

“GGGGCCACCAACGACAUUCGCACUGUAGCUAUGUGGAUAGCGACCAGAAUUUCGUUGAUAUAAAUAGUGCCCAUGGAUC”: the binding signal turned out to be 2.51 enrichment factor.

As to “GGGGCCACCAACGACAUUGAUGAUCACUGUUUCGCGCAGUGCCGUAUAUCGAUGUUGAUAUAAAUAGUGCCCAUGGAUC”, the binding signal is 4.36 enrichment factor. For the sequence “GGGGCCACCAACGACAUUCACACAACGUAGGCUCGUGAGCCGAUCAGUGAUUAGUUGAUAUAAAUAGUGCCCAUGGAUC”, the binding signal was found to be 0.81 enrichment factor. The figure for “GGGGCCACCAACGACAUUUUACUGUAGAGAAGAAUUACUUCUCGACCAAAUGUGGUUGAUAUAAAUAGUGCCCAUGGAUC” is 0.55 enrichment factor. The same measure for “GGGGCCACCAACGACAUUGUCGUAGGCAGAUAGAUUAUAUCCGCUGACCAGUGUUGAUAUAAAUAGUGCCCAUGGAUC”: 2.25 enrichment factor; for “GGGGCCACCAACGACAUUCCGUCCGUGUUCAGUUAACACGCAUGUGUUUUGUGGUUGAUAUAAAUAGUGCCCAUGGAUC”: 1.36 enrichment factor; for “GGGGCCACCAACGACAUUAAGUUCGUCCUCUUCCAAGAGAAGGGGUCUAUGCCGUUGAUAUAAAUAGUGCCCAUGGAUC”: 5.35 enrichment factor. The same measure for “GGGGCCACCAACGACAUUAUGCCGUAGGCGCUAGAUGUGCCGAUCAUAAUGCAGUUGAUAUAAAUAGUGCCCAUGGAUC”: 0.5 enrichment factor; for “GGGGCCACCAACGACAUUAGCAGUCGUAGGCCGUAAUGGCUGACCUGUAUGACGUUGAUAUAAAUAGUGCCCAUGGAUC”: 0.68 enrichment factor; for “GGGGCCACCAACGACAUUCUAGUCUGGUAGCAAUACCUAAGUUCGUCUAGAAAGUUGAUAUAAAUAGUGCCCAUGGAUC”: 0.89 enrichment factor. Take “GGGGCCACCAACGACAUUGAGUCUCCUACACGCGUAGGUAAGUUCGUCUCAUUGUUGAUAUAAAUAGUGCCCAUGGAUC”: the binding signal amounted to 3.79 enrichment factor. The same measure for “GGGGCCACCAACGACAUUGUUGAGCGCUGAGUUUCUGCGUUAGUUCUGUCAAUGUUGAUAUAAAUAGUGCCCAUGGAUC”: 3.37 enrichment factor; for “GGGGCCACCAACGACAUUGAACUUGUAGUACCUGUAUUGGGUAUGACCUCAGUGUUGAUAUAAAUAGUGCCCAUGGAUC”: 1.61 enrichment factor.

For “GGGGCCACCAACGACAUUGCCGUAGGCGAUAAUACAUCGCUGAUCAUUUGUACGUUGAUAUAAAUAGUGCCCAUGGAUC”, the binding signal is 2.34 enrichment factor. Regarding “GGGGCCACCAACGACAUUGCGCGAAGCGCUUACGCGUGUUGAUCGAAUGUUGUUGAUAUAAAUAGUGCCCAUGGAUC”, the binding signal was determined as 1.4 enrichment factor.

Take “GGGGCCACCAACGACAUUGAUCAACGAUCACCAUGAUACACAUGGAUCACGUAGUUGAUAUAAAUAGUGCCCAUGGAUC”: the binding signal came out at 0.62 enrichment factor.

As to “GGGGCCACCAACGACAUUCUGGCCGUAGGACAAUAGUCCGAUCCAGAUAUAGAGUUGAUAUAAAUAGUGCCCAUGGAUC”, the binding signal is 0.54 enrichment factor.

Consider “GGGGCCACCAACGACAUUACGUAGCUGGGUUUCACCAGCGAUUAGUUGUUGAUAUAAAUAGUGCCCAUGGAUC”, for which the binding signal worked out at 0.7 enrichment factor. The figure for “GGGGCCACCAACGACAUUACCAUGUAGGCGUAAUUUCACGCUGACCAAGUGUUGUUGAUAUAAAUAGUGCCCAUGGAUC” is 1.19 enrichment factor; for “GGGGCCACCAACGACAUUCGUGUUGUAUCUGUUAUACAGCAUGUUAUUUGUGCGUUGAUAUAAAUAGUGCCCAUGGAUC” it is 3.72 enrichment factor. For the sequence “GGGGCCACCAACGACAUUGACCCGUAGUGUCUUACUACGACUUGUAGAUGUUGUUGAUAUAAAUAGUGCCCAUGGAUC”, the binding signal came out at 0.5 enrichment factor. The same measure for “GGGGCCACCAACGACAUUAUGAGCCCUAUCUAUCGACCGAUCAUGUCACGUAGGUUGAUAUAAAUAGUGCCCAUGGAUC”: 1.38 enrichment factor; for “GGGGCCACCAACGACAUUACGUAGGUAGCAUUUAUAUGCUUGACCGAUCAAUCGUUGAUAUAAAUAGUGCCCAUGGAUC”: 1.07 enrichment factor. The same measure for “GGGGCCACCAACGACAUUGUAGACUUGUCAACGGUCGACUGUCGAUACAUGUGUUGAUAUAAAUAGUGCCCAUGGAUC”: 0.56 enrichment factor. As to “GGGGCCACCAACGACAUUGUCGUAGGCAAGUGUACGAAUCUUUGCUGACCAGUGUUGAUAUAAAUAGUGCCCAUGGAUC”, the binding signal stood at 2.67 enrichment factor. The figure for “GGGGCCACCAACGACAUUUACGCACCGUAGACUUAAUAGUCGAUUAGUACAUGUUGAUAUAAAUAGUGCCCAUGGAUC” is 1.19 enrichment factor; for “GGGGCCACCAACGACAUUGGUAAUGGUGUGAAUUAACCUUAAGCCUAUUGGUUGUUGAUAUAAAUAGUGCCCAUGGAUC” it is 0.22 enrichment factor; for “GGGGCCACCAACGACAUUCGACCAGACGACAAGUCGUCGCACCGUAGAGUGUAGUUGAUAUAAAUAGUGCCCAUGGAUC” it is 0.15 enrichment factor. The figure for “GGGGCCACCAACGACAUUGUGACCCACCAUUAUAUGGUGACUAGUAGCGUGUUGUUGAUAUAAAUAGUGCCCAUGGAUC” is 0.17 enrichment factor; for “GGGGCCACCAACGACAUUGCCGUAGGUGCGGGAACACUUCACCGAUCGAUGUUGUUGAUAUAAAUAGUGCCCAUGGAUC” it is 2.29 enrichment factor; for “GGGGCCACCAACGACAUUGCCGUAGUGCAGGGUUGCUUGCAUGAUCAAUUGUUGUUGAUAUAAAUAGUGCCCAUGGAUC” it is 2.1 enrichment factor. Consider “GGGGCCACCAACGACAUUUCAUAACGUAGACUGUCUGAGUCGAUCAGAGUGUUGUUGAUAUAAAUAGUGCCCAUGGAUC”, for which the binding signal was 1.68 enrichment factor. Take “GGGGCCACCAACGACAUUUAAGUUCGUCUCACUGACUCUGCAGUGAGUCUAAUGUUGAUAUAAAUAGUGCCCAUGGAUC”: the binding signal is 7.58 enrichment factor.

As for “GGGGCCACCAACGACAUUGUCGUAGCCGGACUCCACCGGUGACCAAUGAGCGUUGAUAUAAAUAGUGCCCAUGGAUC”, the binding signal came to 0.57 enrichment factor. The same measure for “GGGGCCACCAACGACAUUGCAUCGUAGGCAUAUAGCUGACUGCAAUUUAGGACGUUGAUAUAAAUAGUGCCCAUGGAUC”: 2 enrichment factor.
